These results are taken from the OligoGym collection.
Further: reference of the scale not given here.

In one assay the target is TMEM231. Kind of assay: pooled miR-30 sensor sort-seq; sequence = guide strand. Conditions: shRNA.
TGAGGTCGTAGTCATAGGCAAA registered a sensor-assay potency score (higher = more potent) of -1.58.

The sequence TTCTCTAGTCGAAACGAGCGGG yielded a sensor-assay potency score (higher = more potent) of 0.0646.

Sequence TCTCTAGTCGAAACGAGCGGGA came in with a sensor-assay potency score (higher = more potent) of -0.413.

Sequence TAGGCCACCACAGCTCAGCGGC had a sensor-assay potency score (higher = more potent) of -1.06.

Consider AACACGAAGATCTTGATTCTTT, for which the sensor-assay potency score (higher = more potent) was -0.0929.

Turning to TTCTGAAACACGAAGATCTTGA, the sensor-assay potency score (higher = more potent) worked out at 0.224.

The next assay has as its target TMEM42. The assay is described as above. The following applies: shRNA.
TAGAGTTACATGACTGGCTTTT: the sensor-assay potency score (higher = more potent) is -0.949.

Regarding TAGAACACTGCTGCAGCTGCAC, the sensor-assay potency score (higher = more potent) is -0.354.

TAATACATAAGCATGACACAGA showed a sensor-assay potency score (higher = more potent) of 0.407.

For the sequence TTGAAAAAGTCACTGTGACAGA, the sensor-assay potency score (higher = more potent) is -0.719.

Regarding TTGAATACGCCCCAAAAGCGGC, the sensor-assay potency score (higher = more potent) is -1.46.

The sequence TCCATACAGCACATAGCCCAGG showed a sensor-assay potency score (higher = more potent) of -1.77.

With TGGATTAGGGTGAGTCCGCAGA, the sensor-assay potency score (higher = more potent) is -1.31.

Consider TAGCCCAGGAAGGCCGAGCTGA, for which the sensor-assay potency score (higher = more potent) was -1.22.

The sequence TACGCGGTCGCGGACACGGCGC yielded a sensor-assay potency score (higher = more potent) of -1.65.

With AATAAGGAACACTCCTCCCCAC, the sensor-assay potency score (higher = more potent) was determined as 0.0225.

The sequence AAACCCATGCTCACCTCGCTGC yielded a sensor-assay potency score (higher = more potent) of -0.311.

Sequence TAAACCCATGCTCACCTCGCTG had a sensor-assay potency score (higher = more potent) of -1.26.

The next assay addresses TMEM70. The description is as above. Conditions: shRNA.
In turn, TAACAATCAGTCACTAACGGAA gave a sensor-assay potency score (higher = more potent) of -0.91.

Sequence TAAACAAACATCATTCTCTGGA showed a sensor-assay potency score (higher = more potent) of 0.0797.

In the case of TTTATTATAAACAAACATCATT, the sensor-assay potency score (higher = more potent) was -1.08.

Sequence TTTCACACCAAACACTGCTCGG came in with a sensor-assay potency score (higher = more potent) of -0.271.

For TTAACAATCAGTCACTAACGGA, the sensor-assay potency score (higher = more potent) was -0.588.

TAGCATTGTAGGTAATGGCTTT came in with a sensor-assay potency score (higher = more potent) of -0.0699.

Consider TTTTGTAATAAAGTGAAGCAGC, for which the sensor-assay potency score (higher = more potent) was -0.766.

The sequence TTTAAGAATCGAACATATCCTT gave a sensor-assay potency score (higher = more potent) of 0.136.

TACAATCGAATGACATAGCCTT gave a sensor-assay potency score (higher = more potent) of 0.02.

In turn, TGGTGAAACACTGTACTCGTTT had a sensor-assay potency score (higher = more potent) of -0.765.

For the sequence TTAACTAACAGTGATTTTGTTT, the sensor-assay potency score (higher = more potent) is -0.473.

In the case of TTAAGAATCGAACATATCCTTC, the sensor-assay potency score (higher = more potent) was -0.465.

The target in a further assay is TMEM8B. The description is as above. Conditions: shRNA.
TATCTATGCATGACAGTTTGGG: the sensor-assay potency score (higher = more potent) is -0.202.

Take TTATCTATGCATGACAGTTTGG: the sensor-assay potency score (higher = more potent) was -0.348.

In turn, TGAAGGTGTAGACTGCAGCTTC yielded a sensor-assay potency score (higher = more potent) of -0.202.

Regarding ATGTAGAAGTAGTTGTCCCGGG, the sensor-assay potency score (higher = more potent) was -0.575.

Consider TAGGTGAGCGCATCTGCACTGT, for which the sensor-assay potency score (higher = more potent) was -0.509.

As to TGTAGAAGTAGTTGTCCCGGGT, the sensor-assay potency score (higher = more potent) came out at 0.134.

In the case of AAGCACTGCTGTCTCTGTCTGT, the sensor-assay potency score (higher = more potent) was -0.532.

TCCATGTCGGTCAAGCTGCAGA showed a sensor-assay potency score (higher = more potent) of -1.7.

On to TAGCTGGTAACCACAGCCCCGG, for which the sensor-assay potency score (higher = more potent) is -1.14.

In turn, ATAATTGTGTGTGCGCAGCAGC showed a sensor-assay potency score (higher = more potent) of -0.93.
